Assay outcomes (PubChem BioAssay)
The list is not random: actives were taken first. Their share in the collection is about 2.5%.
PfM18AAP inh-1: blocks P. falciparum M18 aspartyl aminopeptidase. recombinant PfM18AAP, H-Glu-NHMec fluorogenic cleavage. inhibition, % at 7.35 µM. actives 1.2% (n = 290,000);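 active means inhibition above the campaign mean inhibition over all tested compounds plus 3 SD, cut at about 28% in these data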;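 further: 0% = plate median of test compound wells and 100% = 2 mM ZnCl2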
SUMO HTRF inh: inhibitors of human SUMOylation (UBC9). AID 2006. actives 0.36% (n = 290,000). inhibition, % at 35 µM. HTRF SUMOylation assay, SAE1/SAE2 + UBC9, in vitro; in the data active means inhibition above about 50%, passing the limit was not always enough
Target sequence (P63279 whole entry, looked up): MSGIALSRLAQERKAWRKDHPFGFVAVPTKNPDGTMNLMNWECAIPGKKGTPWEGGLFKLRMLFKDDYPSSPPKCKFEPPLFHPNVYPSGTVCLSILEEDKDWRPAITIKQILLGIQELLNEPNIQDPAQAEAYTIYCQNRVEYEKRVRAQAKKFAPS
G6PDH counter: counter-screen for G6PDH assay hits: L. mesenteroides G6PDH inhibition; Purified L. mesenteroides G6PDH, diaphorase/resazurin coupled fluorescence, 45 min; inhibition, % at 5 µM; actives 0.12% (n = 200,000); AID 1020; in the data active means inhibition above about 50%
p97 ATPase inh: human p97 ATPase inhibition | inhibition, % at 8 µM | actives 0.42% (n = 220,000) | P55072 | AID 1481 | recombinant p97 ATPase, Kinase-Glo ATP luminescence, 3 h; in the data active means inhibition above about 15%;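 further: 0% = DMSO vehicle and 100% = wells lacking enzyme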
PHOSPHO1 inh: inhibitors of human PHOSPHO1 phosphatase | inhibition, % at 13.3 µM | Q8TCT1 | actives 1.1% (n = 290,000) | recombinant PHOSPHO1, absorbance phosphatase assay; in the data active means inhibition above about 60%
Target sequence (Q8TCT1 whole entry, looked up): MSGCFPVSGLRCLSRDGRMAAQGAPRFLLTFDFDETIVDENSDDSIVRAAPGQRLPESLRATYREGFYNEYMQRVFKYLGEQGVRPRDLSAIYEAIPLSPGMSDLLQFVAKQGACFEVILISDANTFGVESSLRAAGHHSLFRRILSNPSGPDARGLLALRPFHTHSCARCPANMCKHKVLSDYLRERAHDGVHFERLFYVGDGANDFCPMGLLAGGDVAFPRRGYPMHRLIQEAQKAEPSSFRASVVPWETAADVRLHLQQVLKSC
HDAC3 inh: inhibitors of human histone deacetylase 3; recombinant HDAC3, fluorogenic peptide/trypsin coupled, fluorescence; inhibition, % at 8.3 µM; actives 0.15% (n = 320,000); in the data active means inhibition above about 26%, passing the limit was not always enough
PfM18AAP inh-2: confirmation of Plasmodium falciparum M18 aspartyl aminopeptidase inhibitors. shares compounds with PfM18AAP inh-1. recombinant PfM18AAP, H-Glu-NHMec fluorogenic cleavage. inhibition, % at 7.35 µM. actives 28% (n = 2,400). AID 2170;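 active means mean inhibition over replicate wells above the hit cutoff set for the earlier primary screen, cut at about 29% in these data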;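 further: 0% = median of test compound wells and 100% = 2 mM ZnCl2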
CTSL1 confirm: Cathepsin L (human) inhibition, confirmation; purified cathepsin L1, Z-Leu-Arg-MCA fluorescence; 2,400 tested, under 10 active; shares compounds with PfM18AAP inh-1; inhibition, % at 5.96 µM; AID 2178;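 active means average inhibition across replicates above the hit cutoff set in the earlier primary screen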;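 further: 0% = median of test compound wells and 100% = Z-Phe-Ala-diazomethylketone 1 µM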
Numbers without * were called inactive; / = not tested or not shown; ! = a repeat was not active.

SMILES	PfM18AAP inh-1	SUMO HTRF inh	G6PDH counter	p97 ATPase inh	PHOSPHO1 inh	HDAC3 inh	PfM18AAP inh-2	CTSL1 confirm
Cc1ccc(OCCCCNC2CCCC(C)C2C)c(C)c1 (centres undefined)	-3	-20	-1	3	20	4	/	/
CCOC(=O)NC1(NC2CCCCC2)Oc2ccccc2O1	55*	-6	14	4	35	-8	35*	0
CNC(=S)/N=C(/Nc1ccccc1)c1ccccc1	44*	-5	4	-7	-9	5	-28	0
CCC(C(=O)NCCCN1CCOCC1)n1c2ccccc2c2nc(=O)cc(C)n21 (centres undefined)	-2	8	/	/	38	2	/	/
CCOC(=O)c1sc(NS(=O)(=O)c2ccc(C)cc2)nc1C	-1	12	7	-1	7	7	/	/
Nc1c(C(=O)c2ccc(Cl)cc2)sc2nsc(SCCN3CCOCC3)c12	34*	9	/	5	63*	4	-28	5
CCOC(=O)c1ncccc1NC(=O)CC(=O)Nc1cccnc1C(=O)OCC	/	/	/	/	/	2	/	/
FC(F)Oc1ccc(NC(=S)Nn2cnnc2)cc1	80*	-4	3	-4	2	9	66*	-2
CN(C)c1ccc(/C=N/n2cnn(Cc3ccccc3Cl)c2=S)cc1	11	-7	-2	0	-42	2	/	/
COc1cc(N=Cc2c(CO)cnc(C)c2O)cc(OC)c1OC	35*	7	/	/	44	-4	-13	-1
COc1cc(-c2nnc(-c3cc(OC)c(OC)c(OC)c3)o2)cc(OC)c1OC	-2	8	1	1	6	-21	/	/
CCC(=O)Nc1nc(C)c(-c2csc(Nc3cccc(C(=O)O)c3)n2)s1	11	10	8	12	58	-2	/	/
COC(=O)/C=C/c1ccc(OC(=O)OC)c(OC(=O)OC)c1	75*	10	12	7	1	-1	34*	-1
O=[N+]([O-])c1cc([N+](=O)[O-])c2nonc2c1Nc1ccccc1O	38*	28	/	/	48	14	-2	3
COC(=O)[C@H](Cc1c[nH]c2ccccc12)NC(=O)NCc1ccc(OC)c(OC)c1	0	2	/	/	42	-3	/	/
O=C(Nc1ccc(N2CCN(C(=O)c3ccccc3F)CC2)cc1)c1ncn[nH]1	39*	3	-1	3	-17	-1	22	5
O=Cc1c(Cl)nc2ccccn2c1=O	-3	35	/	9	18	-2	/	/
O=C(NCCCN1CCOCC1)c1sc2cc([N+](=O)[O-])ccc2c1Cl	59*	2	1	0	20	11	33*	-3
Cc1noc(C)c1C(=O)NNc1cc(Cl)ccc1Cl	36*	2	/	-2	8	2	9	-3
COc1cc(NC(=O)COC(=O)CC(NC(C)=O)c2ccccc2)cc(OC)c1 (centres undefined)	0	9	/	/	28	1	/	/
CC1(c2cccc(Br)c2)NC(=O)N(CC(=O)Nc2ccc3c(c2)OCCO3)C1=O (centres undefined)	/	/	/	/	/	4	/	/
Cc1sc2ccccc2[n+]1CC(=O)c1ccccc1	52*	3	/	/	14	9	11	0
C/C(=N\Nc1ccc([N+](=O)[O-])cc1)c1ccc(N)cc1	33*	2	4	1	-3	9	-18	6
Cc1cc(NNC(=O)Nc2cccc(Cl)c2)nc2c1c(C)nn2C	39*	-6	/	4	37	7	28	3
CCN(CCCNC(=O)CNC(=O)Cn1cnc2ccccc2c1=O)c1ccccc1	11	8	2	1	-31	8	/	/
SMILES	PfM18AAP inh-1	SUMO HTRF inh	G6PDH counter	p97 ATPase inh	PHOSPHO1 inh	HDAC3 inh	PfM18AAP inh-2	CTSL1 confirm
N#CC[C@H](Cc1ccccc1)N1CCN(Cc2ccccc2)CCC1=O	6	1	/	/	-6	-1	/	/
COC(=O)c1cc(S(=O)(=O)Nc2cccc(-c3cnco3)c2)oc1C	1	1	/	/	14	-2	/	/
CC(C)(C)c1ccc(O)c(N=Cc2cc(Br)ccc2O)c1	56*	23	16	3	35	5	88*	-3
CC(C)Oc1ccccc1C1NC(=O)CCC1[N+](=O)[O-] (centres undefined)	1	11	/	/	28	1	/	/
CCOC(=O)c1c(C2COc3ccccc3O2)csc1N (centres undefined)	60*	11	12	4	19	-6	-57	0
COc1cc(CNc2ccc(N3CCCCC3)cc2)ccc1OCC(=O)NC(C)(C)C	43*	4	/	/	39	5	-33	-1
COc1ccc(NC(=O)CSc2nc3[nH]ncc3c(=O)n2-c2ccccc2OC)cc1OC	19	7	-7	-5	7	-4	/	/
O=C(CSc1nnc(-c2ccccc2)o1)Nn1cnnc1	72*	13	3	-3	18	-1	73*	1
CCCc1cc(C(=O)N2CCCC(C(=O)c3cc(C)c(OC)c(C)c3)C2)n(C)n1 (centres undefined)	6	/	/	/	24	0	/	/
O=C(NCCCN1CCCCC1)c1ccc(CS(=O)c2ccc(Cl)cc2)o1 (centres undefined)	-3	0	/	/	15	1	/	/
CCC(=O)NNc1nc2c(F)cc(F)cc2s1	44*	8	13	16*	37	-3	13	-4
Cc1[nH]c(=S)c(C#N)c(-c2ccco2)c1C(=O)N(C)C	51*	22	2	4	61*	9	29*	1
Clc1nccnc1N/N=C/c1ccc(Br)cc1	9	-2	/	/	-3	4	/	/
O=C(Nc1ccccc1Cl)c1sccc1-c1ccccc1	4	-12	/	/	27	3	/	/
O=c1cc(-c2ccc(O)cc2)oc2c(O)c(O)c(O)c(O)c12	52*	30	/	10	38	5	18	2
O=C(NCc1nnc(SCC(=O)N2CCN(c3ccccc3)CC2)o1)c1c(F)cccc1F	-4	1	/	/	19	-4	/	/
N#C/C(=C/c1ccc(O)c(O)c1)C(=O)NCc1ccc(Cl)cc1	38*	-13	/	/	9	6	5	0
NC(=S)NNC(=O)c1cccc(Br)c1	23	-20	15	1	-31	0	/	/
Cn1c2ccccc2c2cc(/C=N/NC(=O)c3cc(O)cc(O)c3)ccc21	6	12	/	/	24	-9	/	/
COc1ccc(-c2noc(COC(=O)c3ccco3)n2)cc1OC	/	/	/	/	/	3	/	/
CC1CC(C)(C)CC2(C1)NC(=S)N(c1ccccc1)N2 (centres undefined)	36*	4	4	3	98*	-5	-48	-14
CN1CCN(NC(=O)CN2C(=O)S/C(=C\c3c(Cl)cccc3Cl)C2=O)CC1	42*	-1	19	6	22	1	-30	0
